Test results taken from PubChem BioAssay AID2358 (The Scripps Research Institute Molecular Screening Center, 2010).
About 1,000 (53%) of roughly 1,900 compounds were called active. So high a share suggests a set chosen from earlier hits. These entries were drawn from the full list. Unmarked numbers belong to inactive results.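 Rule for the calls: active = mean PP1 inhibition above a set limit taken from the earlier primary screen (cut at about 15% in these data); inactive = the rest.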

The compounds below were run against Serine/threonine-protein phosphatase PP1-alpha catalytic subunit (Homo sapiens) (UniProt P62136) (assay: PP1 phosphatase inhibitors, confirmation, biochemical, fluorescence, OMFP substrate, triplicate (AID 2358)). Conditions: purified PP1alpha, at 6.7 µM, hits give high values.
Chain of Serine/threonine-protein phosphatase PP1-alpha catalytic subunit (Homo sapiens) (P62136 whole entry, looked up): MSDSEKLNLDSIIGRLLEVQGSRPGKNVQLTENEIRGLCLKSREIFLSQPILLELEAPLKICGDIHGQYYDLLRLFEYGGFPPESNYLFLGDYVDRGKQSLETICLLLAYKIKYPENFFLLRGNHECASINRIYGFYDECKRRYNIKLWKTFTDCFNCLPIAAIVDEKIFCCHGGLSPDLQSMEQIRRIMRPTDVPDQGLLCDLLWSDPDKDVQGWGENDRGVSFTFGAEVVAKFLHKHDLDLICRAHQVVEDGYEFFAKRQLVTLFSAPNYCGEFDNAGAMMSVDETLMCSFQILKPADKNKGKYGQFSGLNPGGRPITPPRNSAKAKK
In the case of `O=c1[nH]c(CN2CC=C(c3ccccc3)CC2)nc2scc(-c3cccs3)c12`, the inhibition is reported as 19.9% (active). Compound `O=C(O)c1ccccc1NC(=O)C1C2CCC(O2)C1C(=O)O` (stereo not drawn) has an inhibition of 13.2%. `CCOP(=O)(OCC)C(O)c1ccc(OC)cc1OC` (stereo not drawn) gave an inhibition of -5.49%.
